In PubChem BioAssay AID1347070 (National Center for Advancing Translational Sciences (NCATS), 2019):
The whole screen tested about 94,000 compounds, of which about 20 (0.02%) were called active. Inconclusive results (about 1%) are left out. The call rests on the fitted dose curve; in most records, active means well fitted activation curve with a large enough effect; inconclusive means small, poorly fitted or top-dose-only effect; inactive means flat fitted curve, though single readings scatter. The list is a sample of the results.

Assay: qHTS of alpha-syn Inhibitors: NCGC Sytravon Library Screen; further: 0% is about no effect
Conditions: S. cerevisiae alpha-synuclein toxicity rescue, BacTiter-Glo growth, 24 h; series mostly up to 46.1 µM; growth rescue (activation): at the top concentration
Description: The goal of this project is to identify new chemical probes capable of reversing the toxicity associated with the Parkinson disease-related protein, alpha-synuclein. Compounds will be selected on their ability to restore growth in yeast cells expressing toxic levels of alpha-synuclein. These compounds will provide a complementary approach to deciphering the tangled mechanisms of toxicity and protection that we have uncovered through genome-wide genetic screens and are beginning to uncover in a large-scale proteomics analysis with mass spectroscopy. To this end, a miniaturized assay was developed to be screened against the Molecular Libraries Small Molecule Repository (MLSMR) to discover alpha-synuclein inhibitors. […] The phenotype of interest will be that of an Activator and this screen is run against the NCGC Sytravon Library collection. NIH Chemical Genomics Center [NCGC] NIH Molecular Libraries Probe Centers Network [MLPCN] MLPCN Grant: NS060957 Assay Submitter (PI): Susan Lindquist, Whitehead Institute/MIT
Dispense 2.5 microL yeast galactose medium per 1536-well plate, pin compound, dispense 2.5 microL alpha-synuclein expressing yeast in galactose medium at OD600=0.02 (pregrown in raffinose medium to mid-log phase) per well, incubate for 24 hr at 30 deg C, and cell growth will be measured using 5 microL of Bactiter/Glo reagent to entire plate and read using Luminescence Protocol in ViewLux.

Structure (SMILES)	growth rescue (activation)	outcome
O=C(Nc1ccccc1)C1CC(=O)n2c(nc3ccccc32)N1 (stereo not drawn)	-12.2% (inactive)	–
Cc1ccc(C=O)c([B-](F)(F)F)c1	-10.2% (inactive)	–
O=C(CNc1ccccc1N1CCCC1=O)Nc1cc(Cl)ccc1-n1cncn1	1.15% (inactive)	–
O=C(/C=C/Nc1ccc(S(=O)(=O)Nc2cnc3ccccc3n2)cc1)c1cccnc1	-7.11% (inactive)	–
CCOC(=O)c1cc(-c2sc(NC(=O)c3ccccc3)nc2C)n(CCO)n1	0.447% (inactive)	–
COc1ccc2oc(C(=O)N(CC(C)C)C3CCS(=O)(=O)C3)c(C)c2c1 (stereo not drawn)	-1.27% (inactive)	–
CN(CCN1CCOCC1)Cc1nc(-c2ccc3c(c2)OCO3)no1	0.432% (inactive)	–
COCOCCn1cc(CN2CCS(=O)(=O)N(Cc3ccc(-c4ccccc4)cc3)C(CC(C)C)C2=O)nn1 (stereo not drawn)	-6.88% (inactive)	–
CCc1nnc(NC(=O)c2ccco2)s1	-11.6% (inactive)	–
Cn1ccc(=NC=C(C#N)C#N)c2ccccc21	2.17% (inactive)	–
COc1cc(NS(=O)(=O)c2ccc(NC(=S)NC(=O)c3ccccc3)cc2)nc(OC)n1	13.9% (inactive)	–
O=C(OCc1nnc(-c2ccccc2)o1)c1cc(=O)[nH]c2ccccc12	4.04% (inactive)	–
O=C1[C@H]2[C@@H](c3ccc(C(F)(F)F)cc3)N[C@]3(CCCN(Cc4ccc(Cl)cc4)C3=O)[C@H]2C(=O)N1Cc1ccccc1	20.9% (inactive)	–
Cn1cnnc1SCC(=O)NNC(=O)COc1ccc(Br)cc1	5.71% (inactive)	–
Cc1ccc(N(C(=O)Cc2cccs2)C(C(=O)NCC2CCCO2)c2ccncc2)cc1 (stereo not drawn)	4.36% (inactive)	–
COc1ccccc1NC(=O)CCSc1nnc(-c2ccc(O)cc2)o1	4.49% (inactive)	–
O=C(OCc1cn([C@H]2C[C@H](c3ccccc3)N(C(=O)c3cccs3)C[C@@H]2O)nn1)c1ccccc1	4.38% (inactive)	–
COc1ccc(NC(=O)CN(C)C(=O)c2cc(C)oc2C)cc1	-11.2% (inactive)	–
Cc1noc(C)c1COc1ccccc1C(=O)N(C)CC(=O)Nc1cccc(F)c1	-6.68% (inactive)	–
COc1ccc(N(C(=O)c2snc(C(N)=O)c2N)C(C(=O)NC2CCCC2)c2ccc(C)o2)c(OC)c1 (stereo not drawn)	-6.84% (inactive)	–
NS(=O)(=O)c1ccc(NC(=S)NC(=O)c2cccnc2)cc1	4.97% (inactive)	–
C=C(C)COc1ccc(-c2nc(N)ncc2-c2ccccc2OC)c(O)c1	1.32% (inactive)	–
Cc1cccc(OCC(=O)NCCCNC(=O)c2ccccn2)c1	-2.97% (inactive)	–
O=C(NC1CCCC1)C1CC(=O)N(c2ccc(F)cc2)C1 (stereo not drawn)	5.38% (inactive)	–
CO/N=C/c1cn(-c2ccc(Cl)cc2)nn1	-2.78% (inactive)	–
CC(OC(=O)c1ccc(NC(=O)CC#N)cc1)C(=O)Nc1ccc(S(=O)(=O)N2CCCC2)cc1 (stereo not drawn)	-3.04% (inactive)	–

Structure (SMILES)	growth rescue (activation)	outcome
Cc1cccc(C)c1NC(=O)CS(=O)CC(=O)N1CCN(c2ccccc2)CC1 (stereo not drawn)	0.0275% (inactive)	–
CCOc1ccc(NS(=O)(=O)c2ccc(C(=O)NCC(c3ccccc3OC)N3CCCC3)cc2)cc1 (stereo not drawn)	-0.106% (inactive)	–
O=[N+]([O-])c1ccc(C(S(=O)(=O)Cc2ccccc2)S(=O)(=O)Cc2ccccc2)cc1	6.13% (inactive)	–
O=C(NCc1ccc(Cl)cc1)C(=O)NCC1CCCN1S(=O)(=O)c1cccs1 (stereo not drawn)	3.28% (inactive)	–
O=C(CNC(=O)N1CC(=O)Nc2ccccc21)Nc1ccc(Br)cc1F	-8.77% (inactive)	–
O=C(c1ccc(N2CCCC2=O)cc1)N1CCN(c2ccc(C(F)(F)F)cc2[N+](=O)[O-])CC1	-12.1% (inactive)	–
Cc1ccc(CN2CC(C(=O)N3CCN(S(=O)(=O)c4ccccc4)CC3)CC2=O)cc1 (stereo not drawn)	-46.5% (inactive)	–
CCN(C(=O)C1CCCN(c2nc(-c3ccc(OC)cc3)no2)C1)c1ccc(OC)cc1 (stereo not drawn)	-9.06% (inactive)	–
CN(C)c1ccc(C2Nc3ccccc3C(=O)N2NS(=O)(=O)c2ccccc2)cc1 (stereo not drawn)	-4.67% (inactive)	–
COc1cc(CNC2CCCC2)c(Br)cc1OCc1ccccc1	-7.75% (inactive)	–
Cc1ccc(C(=O)N[C@H](C(=O)N2CCN(c3ncccn3)CC2)C(C)C)cc1	-38.6% (inactive)	–
Cc1nnc(SC(C(=O)c2ccccc2)c2ccccc2)[nH]c1=O (stereo not drawn)	2.28% (inactive)	–
CCOC(=O)C1=C(CC)OC(N)=C(C#N)C1c1ccc(F)cc1F (stereo not drawn)	4.04% (inactive)	–
COc1ccc(NC(=O)C2=C(C)NC(=O)NC2c2ccccc2[N+](=O)[O-])cc1 (stereo not drawn)	-9.9% (inactive)	–
NC(=O)CCN1CCN(S(=O)(=O)/C=C/c2ccccc2)CC1	-3.44% (inactive)	–
COc1ccccc1N1CCN(CC(=O)NCCc2ccc(S(N)(=O)=O)cc2)CC1	0.992% (inactive)	–
O=C(O)Cc1csc(-c2cccc(Oc3ccccc3)c2)n1	–	inactive
O=C(CN1CCCCCC1)NCCN1C(=O)S/C(=C\c2ccccc2Cl)C1=O	5% (inactive)	–
CCOC(=O)c1cnn2c(SC)ncnc12	-4.38% (inactive)	–
CCCCN1C(=O)C(CC(=O)NCc2cccs2)CC(C(=O)N2CCOCC2)=C1C (stereo not drawn)	5.72% (inactive)	–
OCCC#Cc1ccc(CN2CCN(Cc3ccsc3)C(CCO)C2)cc1 (stereo not drawn)	3.34% (inactive)	–
CCC(CC)C(=O)Nc1c2c(nn1-c1ccc(C)cc1)CS(=O)(=O)C2	-7.31% (inactive)	–
Cc1cccc(NC(=O)CCn2c(=O)oc3ccccc32)c1	3.25% (inactive)	–
CCCCN(C(=O)CSCc1ccc(C)cc1)c1c(N)n(Cc2ccccc2)c(=O)[nH]c1=O	-47.4% (inactive)	–
O=C(CN1CCCSc2ccccc21)N1CCN(S(=O)(=O)c2ccccc2)CC1	3.26% (inactive)	–
O=C(C1CCCO1)N1CCN(C(=O)C23CC4CC(CC(C4)C2)C3)CC1 (stereo not drawn)	11% (inactive)	–

Structure (SMILES)	growth rescue (activation)	outcome
CCOC(=O)C(C(=O)c1ccccc1)C(c1ccccc1)c1nccc2ccccc12 (stereo not drawn)	-2.07% (inactive)	–
COc1cccc(N2CC(C(=O)NCc3n[nH]c(=O)c4ccccc34)CC2=O)c1 (stereo not drawn)	3.61% (inactive)	–
CCCCS(=O)c1snnc1C (stereo not drawn)	-1.6% (inactive)	–
Cc1ccc(NC(=O)NC(=O)N(C2CCCCC2)S(=O)(=O)c2ccccc2)cc1	7.08% (inactive)	–
O=C(Nc1ccccc1C(=O)N1CCOCC1)c1ccc(CSc2ccccc2)cc1	7.69% (inactive)	–
CCN(CC)C(=O)C1=C(C)N(Cc2ccc(OC)cc2)C(=O)C(CC(=O)NCCCCc2ccccc2)C1 (stereo not drawn)	-3.54% (inactive)	–
CN(C)CCOCCOc1ccc(Cl)c2ccccc12	0.677% (inactive)	–
O=C(Nc1cccc([N+](=O)[O-])c1)Nc1ccc(Cl)cn1	4.36% (inactive)	–
O=C(NCC(F)(F)F)c1ccc(S(=O)(=O)NCCc2ccc3c(c2)OCCO3)cc1	12% (inactive)	–
CC(=O)c1cnc(SCC(=O)O)nc1C	-11.9% (inactive)	–
CN(C(=O)COC(=O)c1ccc(Br)o1)c1c(N)n(Cc2ccccc2)c(=O)[nH]c1=O	2.7% (inactive)	–
COc1ccc(CNC(=O)C2CCN(S(=O)(=O)c3ccc(SC)cc3)CC2)cc1	4.73% (inactive)	–
CCOC(=O)c1sc(NC(=O)c2sc(C)nc2C)nc1C	-1.28% (inactive)	–
CCN(CC(=O)NCCc1ccccc1)S(=O)(=O)c1ccccc1	17.5% (inactive)	–
CCc1ccccc1OCC(=O)Nc1ccc2c(c1)OCCO2	3.32% (inactive)	–
CCN(CC)CCn1c2c(c(SCC(=O)Nc3ccc(C(C)C)cc3)nc1=O)CCC2	8.84% (inactive)	–
CCC(=O)c1ccc(OCC(=O)N(CC)CC2COc3ccccc3O2)cc1 (stereo not drawn)	6.47% (inactive)	–
CC(=O)Nc1ccc2nc(NC(=O)CS(=O)(=O)c3ccc(F)cc3)sc2c1	-3.04% (inactive)	–
COc1ccc(NC(=O)CCC(=O)Nc2cc(OC)c(NC(=O)c3ccco3)cc2OC)c(OC)c1	9.61% (inactive)	–
COc1cc(NC(=O)CN(C)S(=O)(=O)c2ccc3nc(C)sc3c2)cc(OC)c1	2.95% (inactive)	–
CCCCn1c(SCC(=O)N2CCOCC2)nc2c1c(=O)n(C)c(=O)n2C	-3.16% (inactive)	–
CSc1nnc(C2CCCN(CC(=O)Nc3ccccc3N3CCOCC3)C2)n1C(C)C (stereo not drawn)	9.2% (inactive)	–
Cc1cc2cc3n(c2nn1)N=C(Cl)CC3	-2.87% (inactive)	–
CCOc1ccc(-c2n[nH]c(C)c2-c2ccccn2)c(O)c1	-4.58% (inactive)	–
O=C(Nc1cc(F)ccc1F)c1ccc2c(=O)n3c(nc2c1)CCC3	-5.44% (inactive)	–
COc1ccc(NC(=O)CC2C(=O)NC3CCCCC3N2C(=O)c2ccc(F)cc2)cc1 (stereo not drawn)	5.79% (inactive)	–

Structure (SMILES)	growth rescue (activation)	outcome
O=C(Nc1ccc(F)c([N+](=O)[O-])c1)C1CCCO1 (stereo not drawn)	9.96% (inactive)	–
CCOC(=O)c1[nH]cnc1C(=O)Nc1ccccc1C	-6.47% (inactive)	–
O=C(c1ccccc1)N1CCN(C(=O)c2cc3nc(-c4ccccc4)cc(C(F)(F)F)n3n2)CC1	9.69% (inactive)	–
O=S(=O)(Nc1ccccc1Br)c1cccs1	5.51% (inactive)	–
O=C(Nc1ccccc1C(=O)N1CCCCC1)c1ccco1	7.96% (inactive)	–
COc1cccc(N2CC(NS(=O)(=O)c3cccs3)CC2=O)c1 (stereo not drawn)	1.66% (inactive)	–
Cc1cn([C@H]2C[C@H](O)[C@@H](CNC(=O)[C@H](N)Cc3cccnc3)O2)c(=O)[nH]c1=O	3.32% (inactive)	–
COC(=O)c1cc(OCC(=O)NC2CCCc3ccccc32)cc(C(=O)OC)c1 (stereo not drawn)	4.38% (inactive)	–
O=C(Cc1ccccc1)NNC1CC(=O)N(c2ccc(Br)cc2)C1=O (stereo not drawn)	-7.94% (inactive)	–
CCOC(=O)C1=C(c2ccccc2)NC(=S)NC1c1ccc(Cl)cc1 (stereo not drawn)	6.93% (inactive)	–
COc1ccc(-n2c(-c3ccc(Cl)cc3)n[nH]c2=S)c(OC)c1	2.94% (inactive)	–
COc1ccc(CC(=O)NC(C)CCc2ccccc2)cc1 (stereo not drawn)	10.7% (inactive)	–
C/C(CC(=O)NC(C)c1ccccc1)=N\NC(N)=S (stereo not drawn)	5.9% (inactive)	–
CN(C)c1ccc(C(=S)N2CCN(C(=S)Nc3ccc(Cl)cc3)CC2)cc1	-0.752% (inactive)	–
CCCOc1ccc(/C=N/NC(=O)C2CC2)c(OCCC)c1	8.78% (inactive)	–
CCOC(=O)Cc1ncccc1C(=O)Nc1ccc(OC)cc1	6.95% (inactive)	–
COc1ccc(CN2C(=O)C(CC(=O)NCCCCc3ccccc3)CC(C(=O)N3CCOCC3)=C2C)cc1 (stereo not drawn)	1.23% (inactive)	–
CCOC(=O)c1c(NC(=O)COC(=O)c2ccc(S(=O)(=O)C(F)F)cc2)sc(C(=O)N(C)C)c1C	-5.95% (inactive)	–
CC(=O)Nc1ccc(C(=O)NNC(=O)CCCCC(=O)NNC(=O)c2ccc(NC(C)=O)cc2)cc1	-13.9% (inactive)	–
O=C(O)CC12CC3CC(C1)CC(n1ncc(NCc4ccc(F)cc4)c(Cl)c1=O)(C3)C2	0.767% (inactive)	–
CCOc1cc2c(Cl)ncnc2c(OCC)c1OCC	-10.8% (inactive)	–
COc1ccc(N2CCN(C(=O)[C@@H](NC(=O)c3cc(OC)cc(OC)c3)C(C)C)CC2)cc1	6.27% (inactive)	–
O=C(NCCOc1ccccc1)c1ccccc1F	-4.85% (inactive)	–
O=C(CSc1nnc(CN2CCCC2)n1-c1ccc(F)cc1)c1ccc2c(c1)OCO2	-7.99% (inactive)	–
C[C@H]1CN(c2ccc(Br)cc2)C(=O)[C@@H]1CC(=O)Nc1ccc(Br)cc1	-0.722% (inactive)	–
